# Bioassay records from PubChem.
# Vaccinia mCherry: inhibitors of vaccinia virus infection (mCherry reporter signal); Potency, µM (highest dose often 36.5 µM), for the others: at the highest dose activity change, negative = inhibition, most hits filed as inhibitors; AID 720579; Vaccinia virus mCherry reporter infection, fluorescence; 310,000 tested, 0.63% active; calls by dose curve; tested in A549 cells; further: on the % scale 0 is the no-effect control and ±100 the full control effect; nearly all actives have a fitted effect of over 35% in size
# SARS PLpro yeast: blocks SARS-CoV papain-like protease in a yeast assay | S. cerevisiae expressing SARS-CoV PLpro, growth rescue | Potency, µM (titrated, usually from 32.9 µM), without a hit: top-dose activity, positive = growth rescue, most hits filed as activators | 330,000 tested, 0.19% active; calls by dose curve; further: 0% is about no effect; nearly all actives have a fitted effect of over 55% in size
# Vaccinia Venus: vaccinia inhibition (Venus reporter). Vaccinia virus Venus reporter expression, fluorescence. Potency, µM (series often up to 36.5 µM), inactives show at the highest dose activity change, negative = inhibition, hits mostly inhibitors. 330,000 tested, 0.46% active. AID 720580; calls by dose curve; tested in A549 cells; further: on the % scale 0 is the no-effect control and ±100 the full control effect; nearly all actives have a fitted effect of over 30% in size
# AMA1 RON2 block: disrupts binding of P. falciparum AMA1 to RON2; Potency, µM (highest dose often 58.2 µM), inactives show at the highest dose activity change, negative = inhibition, usual class: inhibitors; 360,000 tested, 0.2% active; AID 720542; AlphaScreen AMA1-biotinylated RON2 peptide binding;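 further: 0% = vehicle wells and -100% = peptide control; nearly all actives have a fitted effect of over 45% in size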
#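 AMA1 (3D7) with his tag at 25 nM final met compounds first, then biotinylated RON2 peptide at 25 nM; detection used donor plus acceptor beads, 10 µg/mL apiece, read by AlphaScreen after 30 min at room temperature.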
# AmpC no deterg: AmpC beta-lactamase inhibition without detergent; AmpC nitrocefin hydrolysis, absorbance 480 nm, 0.0001% Triton; 330,000 tested, 0.52% active; P00811; Potency, µM (top dose mostly 57.1 µM), for the others: at the top dose activity change, negative = inhibition, usual class: inhibitors;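 further: plate controls were no compound for no effect and no enzyme for full effect; nearly all actives have a fitted effect of over 20% in size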
# Target sequence (P00811 whole entry, looked up): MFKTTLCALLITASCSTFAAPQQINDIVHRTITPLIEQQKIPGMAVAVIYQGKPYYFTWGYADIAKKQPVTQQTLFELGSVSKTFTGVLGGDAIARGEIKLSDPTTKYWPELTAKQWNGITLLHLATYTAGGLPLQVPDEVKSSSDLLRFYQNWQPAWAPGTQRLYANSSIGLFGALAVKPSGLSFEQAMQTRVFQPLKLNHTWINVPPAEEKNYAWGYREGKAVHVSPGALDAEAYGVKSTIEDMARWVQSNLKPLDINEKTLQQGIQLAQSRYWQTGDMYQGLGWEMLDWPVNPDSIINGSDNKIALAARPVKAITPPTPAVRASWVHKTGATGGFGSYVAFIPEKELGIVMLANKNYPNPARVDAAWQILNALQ
#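 20 mM phosphate pH 7.0 + 0.01% (detergent screen) or 0.0001% Triton X-100; 5.3 nM AmpC reagent; cpd preinc 15 min RT; nitrocefin (800 uM stock) to start; A480 q20 s × 4 min; Activity was normalised to no-enzyme and no-compound control wells.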
# AmpC inh detg: blocks E. coli AmpC beta-lactamase in detergent assay; 370,000 tested, 0.041% active; Potency, µM (highest dose often 114 µM), for inactives: at the highest dose activity change, negative = inhibition, actives largely listed as inhibitors; AmpC hydrolysis of nitrocefin, absorbance 480 nm, 0.01% Triton; P00811;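 further: 0% = no-compound wells and -100% = no-enzyme wells; nearly all actives have a fitted effect of over 25% in size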
#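 AmpC (5.3 nM in the dispensed reagent) in 20 mM phosphate pH 7.0 with 0.01% (detergent screen) or 0.0001% Triton X-100 was preincubated with compounds for 15 min at room temperature. Nitrocefin was then added from an 800 uM solution, and hydrolysis was followed at 480 nm.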
# * = called active by the depositor; i = inactive; ? = inconclusive; / = not tested or not shown; [ ] = another dose, or the depositor's remark. The list is not random: actives were taken first. Their share in the collection is about 1.3%. Unless noted, the call rests on the fitted dose curve; in most records, active means well fitted curve in the direction sought with a large enough effect; inconclusive means small, poorly fitted or top-dose-only effect, or another doubt; inactive means no such curve, though single readings can be large; an effect the other way counts as inactive or inconclusive. Potency means the concentration at half of the fitted maximal effect.
SMILES,Vaccinia mCherry,SARS PLpro yeast,Vaccinia Venus,AMA1 RON2 block,AmpC no deterg,AmpC inh detg
COc1ccc(S(=O)(=O)NCC(c2cccnc2)N2CCN(c3ccccc3)CC2)cc1C (stereo not given),-17%[1.46 µM],-33%,10µM*,-13%,76%,-4%
O=c1c2ccccc2sc2c(CO)ccc(NCCN3CCCCC3)c12,?,/,10µM*,-22%,/,/
COC(=O)c1c(NC(=O)C2CC2)sc2c1CCCC2,-24%,-12%,-4%,-9%,45µM*,?
O=C1CCCC2=C1C(c1ccsc1)CC(=O)N2c1ccccc1F (stereo not given),i,-6%,-5%,-5%,4%,5%
O=c1[nH]c(=S)c2n[nH]nc2[nH]1,21%,/,-6%,/,/,/
CCCc1cc(-c2n[nH]c(=S)n2CC)cs1,-15%,0%,-10%,79%,-32%,2%
CC12CCC(C(=O)N(CSC(=S)N/N=C\c3ccccc3O)C1=O)C2(C)C (stereo not given),/,8%,-18%,20µM*,-24%,-3%
CC(C)Oc1ccc(C(CCN)C2CCCCC2)cc1 (stereo not given),13µM*,1%,?,-5%,65%,5%
Cc1nnc(C)n1/N=C/c1c(O)ccc2ccccc12,/,-1%,/,95%,-28%,-7%
CCc1ccc(NC(=O)c2cc3sc(Cl)cc3n2C)cc1,-10%,/,-17%,/,/,56µM*
CCOC(=O)c1sc(NC(=O)Nc2ccccc2)cc1C,16µM*,-14%,13µM*,9%,-39%,-1%
O=C1c2ccccc2-c2onc3c(N4CCN(CCO)CC4)cc(N4CCN(C(=O)c5ccco5)CC4)c1c23,?,-4%,233%,14µM*,185%,-11%
Cc1cc(C)c2ccc(N)nc2c1O,13µM*,-5%,?,53%,-28%,-4%
Cc1oc(-c2ccccc2NC(=O)c2ccccc2)nc1CNC(=O)C1CC(=O)OC12CCCCC2 (stereo not given),17%,/,12%,/,/,/
C=CCN1CC[C@@H](O)C(=C)S1(=O)=O,-20%,/,-11%,/,/,/
CCCCn1c(C(C)NC(=O)CC)nc2ccccc21 (stereo not given),3%,-6%,1%,-3%,-2%,?
CN(C)c1ccc(N=Cc2ccncc2)cc1,24%,/,7%,/,/,/
CCc1ccccc1NC(=O)Nc1ccc2c(c1)N(CC)C(=O)c1ccccc1S2,?,/,?,/,/,1%
CCN(CC)S(=O)(=O)c1ccc2oc(SCC(=O)NC3CC3)nc2c1,18µM*,-4%,?,4%,-19%,7%
Cn1cnnc1Sc1ccc(CN2CCOc3ccc(C4=Cc5ccccc5CC4)cc3C2)o1,-23%,/,-6%,/,/,/
CN(C)CCCNC(=O)C[C@H]1C[C@H](C(=O)N2CCOCC2)[C@@]2(CCC3CCCC3)c3[nH]c4cc(-c5ccco5)ccc4c3CCN2C1=O,?,-5%,13µM*,3%,216%,/
O=C(NC(=S)NCc1cccnc1)c1ccccc1,i,6%,-1%,21%,-18%,1%
CN1CCN(C(c2ccccc2)c2sc3nc(-c4ccco4)nn3c2O)CC1 (stereo not given),-13%,/,-12%,/,/,4%
Cc1nc([N+](=O)[O-])c(Br)n1CC(=O)c1ccc2ccccc2c1,1.1µM*,-32%,1.6µM*,-3%,16%,2%
Cc1ccc(C(=O)NC(=S)Nc2ccc(-c3ccc(CO)o3)cc2)cc1,-21%,-3%,-19%,19%,25µM*,6%
SMILES,Vaccinia mCherry,SARS PLpro yeast,Vaccinia Venus,AMA1 RON2 block,AmpC no deterg,AmpC inh detg
O=C(CNC(=S)NC(=O)c1ccccc1Br)c1ccccc1,-12%,2%,-14%,-8%,6%,5%
O=C(NCCc1c[nH]c2ccccc12)C(=O)NCC(c1cccnc1)N1CCN(c2ccccc2)CC1 (stereo not given),16µM*,3%,?,-11%,83%,?
CN1C(=O)c2ccccc2N(C)C1c1ccc2c(c1)OCO2 (stereo not given),/,9%,-9%,1%,0%,-16%
COc1ccc(C(=O)N2CCCC(c3nc(SCc4ccccn4)ncc3C)C2)cc1F (stereo not given),-24%,/,?,/,/,/
CC(C)C(=O)Nc1ccc(C(=O)Nc2nnc(C(C)(C)C)s2)cc1,-15%,0%,-8%,-8%,-14%,1%
Cc1csc(=O)n1CCC(=O)OCc1nnc(-c2ccc(Cl)cc2)o1,-10%,7%,-11%,-3%,-11%,?
CN1CC[C@]23c4c5ccc(O)c4OC2[C@H](O)C=CC3[C@H]1C5 (stereo not given in full),-8%,-4%,-23%,12%,-17%,/
Nc1ccc(N(c2ccccc2)c2ccc(N)cc2)cc1,?,3%,28µM*,?,-15%,1%
O=C(C1CC12CCN(Cc1cccc3cccnc13)CC2)N1CCN(Cc2cccs2)CC1 (stereo not given),-11%,/,-5%,/,/,/
CCOC(=O)c1sc(NC(C)=O)cc1C,i,-15%,-25%,26%,-2%,?
Brc1ccc2c(c1)OCCOCCOc1cc(Br)ccc1OCCOCCOCCO2,?,-37%,10µM*,4%,88%,1%
CN(C)c1ccc(CNC(=O)C2(C)Cc3c(-c4ccc5c(c4)OCO5)ccnc3O2)cc1 (stereo not given),-15%,/,?,28µM*,/,/
CC(C)C(=O)N1CCN(c2ccc(NC(=O)c3ccc([N+](=O)[O-])o3)cc2)CC1,10µM*,-3%,11µM*,-1%,-13%,-8%
Cc1cc(C(C)(C)CC(C)(C)C)ccc1OCCOCC[N+](C)(C)Cc1ccccc1,10µM*,/,10µM*,-16%,262%,?
Cc1ccnc(NC(c2cc(C)ccc2O)c2ccc3cccnc3c2O)c1 (stereo not given),-7%,/,-9%,/,/,7%
COc1ccc([N+](=O)[O-])cc1NCc1cccnc1,i,-4%,-9%,12%,-15%,3%
COc1ccccc1C(=O)N1CCCC(c2nc(SCCN3CCOCC3)ncc2C)C1 (stereo not given),-11%,/,0%,/,/,/
C[C@H](NC(=O)OC(C)(C)C)c1nnc(SCc2c(F)cccc2Cl)o1,-4%,/,3%,/,/,6%
C=C1C(=O)C=C2CN(C(=O)c3ccccc3)[C@@](Cc3ccc(F)cc3)(C(=O)OC)[C@@H]12,?,-25%,8.9µM*,13%,-27%,-23%
